Compound activity from PubChem BioAssay.
Only some compounds are listed: those with a hit (about 9.9% of all), similar ones and a draw of the others.
IL1B secr inh: qHTS for Inhibitors of Inflammasome Signaling: IL-1-beta AlphaLISA Primary Screen; THP-1 LPS/ATP IL-1B secretion, AlphaLISA, 16 h; hits give low values; activity change, % at 57.5 µM; hit rate 4.7% among 360,000; AID 743279, 2014; in the data active = activity change below about -50%; inconclusive = mostly about -30% to -49%
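Secreted IL-1B measured by AlphaLISA bead assay after 16 h compound exposure of THP-1 cells; compounds (final up to 57.5 uM) added 1 h before LPS (250 ng/mL) and ATP (1.25 mM) stimulation; lower signal means less secretion.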
KB-3-1 tox: qHTS assay for MDR1-selective chemotherapeutics: Primary screen using the parental adenocarcinoma cell KB-3-1. KB-3-1 viability, CellTiter-Glo ATP luminescence, 72 h. Potency, µM (top dose mostly 46.1 µM), actives largely listed as cytotoxic. hit rate 1.4% among 400,000; also: nearly all actives have a fitted effect of over 60% in size
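Screening of KB-3-1 cells (DMEM, 10% FBS, phenol-red free) ran from lowest to highest compound concentration; after 72 h at 37 °C viability was read luminescently and curves fitted.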
KB-V1 MDR tox: qHTS assay for MDR1-selective chemotherapeutics: Primary screen using the drug-selected MDR subline cells KB-V1 | KB-V1 MDR cells viability, CellTiter-Glo, 72 h | Potency, µM (doses to about 46.1 µM), actives largely listed as cytotoxic | hit rate 3.4% among 400,000 | AID 1347076, 2019; also: nearly all actives have a fitted effect of over 60% in size
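Cytotoxicity toward P-gp-expressing KB-V1 cells was determined as loss of CellTiter-Glo luminescence after 72 h at 37 degrees C. Compounds were tested in quantitative HTS format across a concentration range, with curves fitted to normalized data.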
MCF10A rerep: A quantitative high throughput screen for small molecules that induce DNA re-replication in MCF 10a normal breast cells. MCF 10A DNA re-replication, Hoechst nuclear intensity, 48 h. Potency, µM (highest dose often 46.1 µM), most hits filed as activators. hit rate 2.9% among 350,000. AID 624296, 2012; also: nearly all actives have a fitted effect of over 50% in size
SW480 rereplic: A quantitative high throughput screen for small molecules that induce DNA re-replication in SW480 colon adenocarcinoma cells. SW480 DNA re-replication, Hoechst DNA content imaging, 48 h. Potency, µM (series often up to 46.1 µM), usual class: activators. hit rate 1.8% among 340,000. AID 624297, 2012; also: nearly all actives have a fitted effect of over 55% in size
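DNA re-replication was detected as more nuclei of elevated Hoechst intensity after 48 hr exposure to compound (23 nL pinned per well of 250 cells).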
Hits are given with their value; n = inactive; u = inconclusive; x = no result shown. Unless noted, calls follow the shape of the dose curve; as a rule, active = well fitted curve in the direction sought with a large enough effect; inconclusive = small, poorly fitted or top-dose-only effect, or another doubt; inactive = no such curve, though single readings can be large; an effect the other way counts as inactive or inconclusive.

SMILES | IL1B secr inh | KB-3-1 tox | KB-V1 MDR tox | MCF10A rerep | SW480 rereplic
CCc1nc2c(OCc3ccc(Cl)cc3Cl)cccn2c1N(C)C(=O)CC(C)C | -53 | u | u | x | x
c1ccc(CCNc2ccc3ncc(-c4cccc5ccccc45)n3n2)nc1 | n | n | 13µM | x | x
NC(=O)CSc1nc(-c2ccccc2)nc2c1CCCC2 | n | n | n | n | n
CCc1nn2c(=O)cc(COc3ccc(/C=C(\C#N)C(=O)Nc4ccc(C)cc4)cc3)nc2s1 | x | n | n | x | x
CC1=Nc2ccccc2/C1=C/c1c(N)n2c(S(=O)(=O)C(C)C)nsc2nc1=O | n | n | n | n | n
Cc1ncsc1C(=O)Nc1nc2c(s1)CCCC2 | n | 16.4µM | 13µM | n | u
Nc1ccc(C(=O)OCC(=O)N2c3ccccc3Sc3ccccc32)cc1[N+](=O)[O-] | n | u | 6.5µM | u | n
C/C(CC(=O)NCc1ccco1)=N\NC(=O)c1ccc([N+](=O)[O-])cc1Cl | n | n | u | n | n
Cc1cccc(NC(=O)C2CCCN(c3cnccn3)C2)c1 (stereo unspecified) | n | n | n | 18µM | u
Cc1ccc2nc(N(CCCN(C)C)C(=O)c3sc4ccccc4c3Cl)sc2c1 | -91.4 | n | u | u | n
Cc1ccc2nc(-c3cccnc3)c(Nc3ccccc3C)n2c1 | -52 | n | u | n | n
CCOC(=O)/C(=N/Nc1ccccc1)Sc1nnc(CCc2ccccc2)n1-c1ccccc1 | -73 | n | u | n | n
CC(C)OCCCNC(=O)c1cn(C)c2ccc(S(=O)(=O)N3CCCCCC3)cc2c1=O | x | u | n | x | x
Cc1cc(C)c(C#N)c(Oc2ccccc2Br)n1 | n | n | u | n | n
c1ccc(-c2csc3ncnc(N4CCOCC4)c23)cc1 | n | n | n | n | n
CCOC(=O)c1c(C)n(C)c2cc(Br)c(O)c(O)c12 | n | n | n | n | n
Oc1cc(NCc2ccc(F)cc2)cc2cccnc12 | x | 6.51µM | n | u | u
COc1ccc(C=C2C=C(C(C)(C)C)C(=O)C(C(C)(C)C)=C2)cc1OC | -96 | u | u | 21µM | u
N=c1n(CC(=O)c2ccc([N+](=O)[O-])cc2)c2ccccc2n1Cc1ccccc1 | -105.7 | u | u | u | u
CC(C)(C)OC(=O)C[C@@H]1C/C=C\C[C@@H](CC(=O)N(CCO)Cc2ccccc2)C(=O)N2CCC[C@@H]2COC1=O | n | n | n | n | n
Cc1ccc(NC2=C(c3ccc(C(F)(F)F)cc3)C(=O)c3ccccc32)cc1C | x | n | n | x | x
COc1ccc(-c2csc(NC(=O)C3CC(=O)N(c4ccc5c(c4)OCCO5)C3)n2)cc1 (stereo unspecified) | n | n | 20.6µM | n | x
O=C(COC(=O)c1cnccn1)Nc1cc(S(=O)(=O)N2CCOCC2)ccc1Cl | n | x | x | n | n
O=C1CC(C(=O)N(c2ccc(F)cc2)C(C(=O)NC2CCCC2)c2ccccn2)CS1 (stereo unspecified) | n | n | 11.6µM | n | n
CSc1cc(-c2ccccc2)n(Cc2ccccc2Cl)c(=O)c1C#N | n | 4.6µM | u | 3.7µM | 6.5µM
SMILES | IL1B secr inh | KB-3-1 tox | KB-V1 MDR tox | MCF10A rerep | SW480 rereplic
Cc1cccc(Nc2nnc(SCC(=O)NC(=O)Nc3ccc4c(c3)OCCO4)s2)c1 | n | u | u | 23.1µM | u
COc1ccccc1NC(=O)CC(=O)CSc1nnc(-c2ccc(C)cc2)n1-c1ccccc1 | n | n | 13µM | n | n
COc1ccc(OCC(=O)Nc2ccc3c(c2)N(C)C(=O)c2ccccc2S3)cc1 | x | n | n | x | x
CC1(C(=O)NS(=O)(=O)c2cccc(F)c2)CCN1C(=O)c1ccccc1 (stereo unspecified) | n | n | n | x | x
CCOC(=O)N1CCN=C1SCc1ccc(C(F)(F)F)cc1 | -82 | n | u | n | n
CCCCc1ccc2nc(NC(=O)OC)[nH]c2c1 | x | x | x | u | 0.13µM
COc1cccc(C(c2sc3nc(-c4ccco4)nn3c2O)N2CCN(C)CC2)c1 (stereo unspecified) | x | n | u | x | x
O=C(N/N=C/c1ccc(-c2cccc(C(F)(F)F)c2)o1)c1ccccc1O | n | u | n | u | n
CCOC(=O)Cn1cc(C(=O)C2CC2)c2ccccc21 | n | n | n | n | n
Cc1cccc(N(Cc2cc3cc(C)ccc3[nH]c2=O)C(=O)c2cccs2)c1 | n | n | n | 10.3µM | n
COC(=O)C1=CN(C2CCCCC2)C=C(C(=O)OC)C1c1ccc2c(c1)OCO2 | n | n | n | 13µM | 7.31µM
O=C(C1CCN(S(=O)(=O)c2cccnc2)CC1)N1CCN(c2ccccc2Cl)CC1 | n | n | u | n | n
CCCOc1ccc(C(=O)N(CC(C)C)c2c(N)n(Cc3ccccc3)c(=O)[nH]c2=O)cc1 | n | n | n | u | u
COc1ccccc1/C=C/c1onc(C)c1S(=O)(=O)N1CCC(C(=O)N2CCC(C)CC2)CC1 | x | n | n | x | x
O=C(Nc1ccc(OC(F)F)cc1)c1cc(S(=O)(=O)N2CCOCC2)ccc1F | n | n | u | n | n
Cn1nc(-c2ccc(Cl)cc2)cc1NC(=O)Nc1ccccc1 | n | n | n | n | n
N=c1c2c(-c3ccccc3)c(-c3ccccc3)n(Cc3ccco3)c2ncn1CCCO | x | n | u | u | u
COc1ccc(C[C@H]2CN3C(=NC[C@H]3Cc3ccccc3)N2CCNC(=O)c2ccc(C)c(Br)c2)cc1 | -52 | u | u | n | n
Cc1ccc(C(=O)N/C(=C/c2ccc(-c3cc(C(F)(F)F)ccc3Cl)o2)C(=O)NCc2cccnc2)cc1 | u | u | 9.2µM | n | n
CCN(c1ccc(OC)cc1)S(=O)(=O)c1ccc2c(c1)CC(C)N2C(=O)C1CC1 (stereo unspecified) | u | n | n | n | n
O=C(/C(=C/O)N=Nc1ccccc1)c1ccco1 | n | n | n | 15µM | u
CCCn1nc(NC(=O)CC(C)C)c2cc3ccccc3nc21 | n | n | 5.2µM | u | n
CCOc1ccc(N/C(C)=C/C(=O)c2ccc3c(c2)OCCO3)cc1 | -77 | n | n | n | n
CCc1nc2c(OCC3CCCCC3)cccn2c1N(C)C(=O)c1ccc(C)cc1 | n | u | u | x | x
CC(C)(C)OC(=O)C[C@H]1C/C=C\C[C@@H](CC(=O)N(CCO)Cc2ccccc2)C(=O)N[C@H](Cc2c[nH]c3ccccc23)COC1=O | n | n | n | u | n
CCOc1ccc(-c2noc(CCC(=O)O)n2)cc1 | n | n | n | u | 4.1µM
O=c1cc(CCl)nc(Cc2c(Cl)cccc2Cl)[nH]1 | n | u | u | 18.4µM | u
